# ± gives the standard deviation of the averaged measurements. The full ranking holds about 2,900 compounds; the median of “NF-kB SEAP reporter activity, fold change vs agonist alone” is about 0.99, and the highest 2% start at about 2.6. The sample as a whole holds a higher share of the highest values than the screen did.
# Legend:
# RAW-Dual [1] = experiment: NF-kB SEAP reporter activity, fold change vs agonist alone; cytotoxicity flag (confluency mask): not cytotoxic; higher = enhanced NF-kB activity
# Procedure, shortened: (§1)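 RAW-Dual macrophages (50,000 cells/well in DMEM, 384-well plates) received 50 nL of library stock by pin tool, then a PRR agonist 1 h later, and were kept at 37 °C, 5% CO2. After 20 hours, supernatant was read for IRF by QuantiLuc luminescence and for NF-κB by QuantiBlue absorbance at 620 nm. Reporter activity is fold change over agonist-alone wells. Cytotoxic wells had IncuCyte confluency below 70% of agonist controls in both mask sets.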
# RAW-Dual [2] = experiment: NF-kB SEAP reporter activity, fold change vs agonist alone; higher = enhanced NF-kB activity
# Procedure, shortened: as §1
# RAW-Dual [3] = experiment: NF-kB SEAP reporter activity, fold change vs agonist alone; cytotoxicity flag (confluency mask): cytotoxic (confluency <70% of control); higher = enhanced NF-kB activity
# Procedure, shortened: as §1
# [4] = agonist: ODN 1826 (TLR9) 0.5 ug/mL
# [5] = agonist: Pam2CSK4 (TLR2/6) 0.1 ug/mL
# [6] = agonist: Pam3CSK4 (TLR2/1) 0.1 ug/mL
# [7] = library stock concentration (final ~1000-fold dilution): 10 mM, cytotoxicity flag (confluency mask): not cytotoxic, agonist: Imiquimod (TLR7) […]
# [8] = library stock concentration (final ~1000-fold dilution): 10 mM, cytotoxicity flag (confluency mask): not cytotoxic, agonist: MPLA (TLR4) […]
# [9] = library stock concentration (final ~1000-fold dilution): 10 mM, cytotoxicity flag (confluency mask): cytotoxic (confluency <70% of control), agonist: Imiquimod (TLR7) […]
# [10] = library stock concentration (final ~1000-fold dilution): 10 mM, cytotoxicity flag (confluency mask): cytotoxic (confluency <70% of control), agonist: MPLA (TLR4) […]
smiles,measurement,setting,value
Cl.NCCCCC(N)C(=O)O (stereo not drawn) (library stock concentration (final ~1000-fold dilution): 10 mM water),NF-kB SEAP reporter activity,RAW-Dual [1]; agonist: LPS (TLR4) 0.1 ug/mL,1.04
same,NF-kB SEAP reporter activity,RAW-Dual [1]; [4],1.11
same,NF-kB SEAP reporter activity,RAW-Dual [1]; [5],1.21
same,NF-kB SEAP reporter activity,RAW-Dual [1]; [6],1.17
Cl.NCCCCC(N)C(=O)O (stereo not drawn),NF-kB SEAP reporter activity,"RAW-Dual [2]; library stock concentration (final ~1000-fold dilution): 10 mM water, cytotoxicity flag (confluency mask): not cytotoxic, agonist: Imiquimod (TLR7) […]",0.925
same,NF-kB SEAP reporter activity,"RAW-Dual [2]; library stock concentration (final ~1000-fold dilution): 10 mM water, cytotoxicity flag (confluency mask): not cytotoxic, agonist: MPLA (TLR4) […]",1.06
CCOC(=O)C(CCc1ccccc1)NC(C)C(=O)N1CCCC1C(=O)O.O=C(O)/C=C\C(=O)O (stereo not drawn),NF-kB SEAP reporter activity,RAW-Dual [2]; [7],0.942
same,NF-kB SEAP reporter activity,RAW-Dual [2]; [8],1.06
CCOC(=O)C(CCc1ccccc1)NC(C)C(=O)N1CCCC1C(=O)O.O=C(O)/C=C\C(=O)O (stereo not drawn) (library stock concentration (final ~1000-fold dilution): 10 mM),NF-kB SEAP reporter activity,RAW-Dual [1]; agonist: LPS (TLR4) 0.1 ug/mL,1.08
same,NF-kB SEAP reporter activity,RAW-Dual [1]; [4],1.04
same,NF-kB SEAP reporter activity,RAW-Dual [1]; [5],1.03
same,NF-kB SEAP reporter activity,RAW-Dual [1]; [6],1.02
CC12CCC(O)CC1=CCC1C2CCC2(C)C(C(O)CC(O)(C(F)(F)F)C(F)(F)F)CCC12 (stereo not drawn) (library stock concentration (final ~1000-fold dilution): 10 mM),NF-kB SEAP reporter activity,RAW-Dual [1]; agonist: LPS (TLR4) 0.1 ug/mL,0.54
same,NF-kB SEAP reporter activity,RAW-Dual [1]; [4],0.663
same,NF-kB SEAP reporter activity,RAW-Dual [1]; [5],0.739
same,NF-kB SEAP reporter activity,RAW-Dual [1]; [6],0.489
CC12CCC(O)CC1=CCC1C2CCC2(C)C(C(O)CC(O)(C(F)(F)F)C(F)(F)F)CCC12 (stereo not drawn),NF-kB SEAP reporter activity,RAW-Dual [2]; [7],0.815
same,NF-kB SEAP reporter activity,RAW-Dual [2]; [8],0.786
O=C(Nc1ccc2[nH]nc(-c3ccc4[nH]ccc4c3)c2c1)c1c(Cl)cccc1Cl,NF-kB SEAP reporter activity,RAW-Dual [2]; [9],0.55
same,NF-kB SEAP reporter activity,RAW-Dual [2]; [10],0.704
O=C(Nc1ccc2[nH]nc(-c3ccc4[nH]ccc4c3)c2c1)c1c(Cl)cccc1Cl (library stock concentration (final ~1000-fold dilution): 10 mM),NF-kB SEAP reporter activity,RAW-Dual [3]; agonist: LPS (TLR4) 0.1 ug/mL,0.946
same,NF-kB SEAP reporter activity,RAW-Dual [3]; [4],0.844
same,NF-kB SEAP reporter activity,RAW-Dual [3]; [5],0.0858
same,NF-kB SEAP reporter activity,RAW-Dual [3]; [6],0.202
C=CC(=O)N1CCC(Oc2nc(Nc3ccc(N4CCC(N5CCN(C)CC5)CC4)cc3)c(C(N)=O)nc2CC)C1 (stereo not drawn) (library stock concentration (final ~1000-fold dilution): 10 mM),NF-kB SEAP reporter activity,RAW-Dual [3]; agonist: LPS (TLR4) 0.1 ug/mL,1.06
same,NF-kB SEAP reporter activity,RAW-Dual [3]; [4],0.194
same,NF-kB SEAP reporter activity,RAW-Dual [3]; [5],0.507
same,NF-kB SEAP reporter activity,RAW-Dual [3]; [6],0.542
C=CC(=O)N1CCC(Oc2nc(Nc3ccc(N4CCC(N5CCN(C)CC5)CC4)cc3)c(C(N)=O)nc2CC)C1 (stereo not drawn),NF-kB SEAP reporter activity,RAW-Dual [2]; [9],0.967
same,NF-kB SEAP reporter activity,RAW-Dual [2]; [10],1.62
CC1OC(OC2C(=O)c3c(O)cc(O)cc3OC2c2ccc(O)cc2)C(O)C(O)C1O (stereo not drawn),NF-kB SEAP reporter activity,RAW-Dual [2]; [7],1.03 ± 0.025
same,NF-kB SEAP reporter activity,RAW-Dual [2]; [8],1.04 ± 0.041
CC1OC(OC2C(=O)c3c(O)cc(O)cc3OC2c2ccc(O)cc2)C(O)C(O)C1O (stereo not drawn) (library stock concentration (final ~1000-fold dilution): 10 mM),NF-kB SEAP reporter activity,RAW-Dual [1]; agonist: LPS (TLR4) 0.1 ug/mL,1.09 ± 0.015
same,NF-kB SEAP reporter activity,RAW-Dual [1]; [4],0.9919 ± 0.0043
same,NF-kB SEAP reporter activity,RAW-Dual [1]; [5],1.06 ± 0.064
same,NF-kB SEAP reporter activity,RAW-Dual [1]; [6],1.39 ± 0.41
O=C1NC(=O)C(c2cnc3ccccn23)=C1c1cn2c3c(cc(F)cc13)CN(C(=O)N1CCCCC1)CC2,NF-kB SEAP reporter activity,RAW-Dual [2]; [7],2.62
same,NF-kB SEAP reporter activity,RAW-Dual [2]; [8],2.43
O=C1NC(=O)C(c2cnc3ccccn23)=C1c1cn2c3c(cc(F)cc13)CN(C(=O)N1CCCCC1)CC2 (library stock concentration (final ~1000-fold dilution): 10 mM),NF-kB SEAP reporter activity,RAW-Dual [1]; agonist: LPS (TLR4) 0.1 ug/mL,3.19
same,NF-kB SEAP reporter activity,RAW-Dual [1]; [4],2.72
same,NF-kB SEAP reporter activity,RAW-Dual [1]; [5],1.42
same,NF-kB SEAP reporter activity,RAW-Dual [1]; [6],1.84
CC(C(=O)Nc1ccc(Cl)cc1)C1CCC(c2ccnc3ccc(F)cc23)CC1 (stereo not drawn),NF-kB SEAP reporter activity,RAW-Dual [2]; [7],1.51
same,NF-kB SEAP reporter activity,RAW-Dual [2]; [8],1.55
CC(C(=O)Nc1ccc(Cl)cc1)C1CCC(c2ccnc3ccc(F)cc23)CC1 (stereo not drawn) (library stock concentration (final ~1000-fold dilution): 10 mM),NF-kB SEAP reporter activity,RAW-Dual [1]; agonist: LPS (TLR4) 0.1 ug/mL,0.974
same,NF-kB SEAP reporter activity,RAW-Dual [1]; [4],1.05
same,NF-kB SEAP reporter activity,RAW-Dual [1]; [5],0.52
same,NF-kB SEAP reporter activity,RAW-Dual [1]; [6],0.738
COc1ccc(CNCc2cccc3ccccc23)cc1.Cl (library stock concentration (final ~1000-fold dilution): 10 mM),NF-kB SEAP reporter activity,RAW-Dual [1]; agonist: LPS (TLR4) 0.1 ug/mL,1.45
same,NF-kB SEAP reporter activity,RAW-Dual [1]; [4],0.82
same,NF-kB SEAP reporter activity,RAW-Dual [1]; [5],1.04
same,NF-kB SEAP reporter activity,RAW-Dual [1]; [6],1.06
COc1ccc(CNCc2cccc3ccccc23)cc1.Cl,NF-kB SEAP reporter activity,RAW-Dual [2]; [7],1.34
same,NF-kB SEAP reporter activity,RAW-Dual [2]; [8],1.44
COC1CC2CCC(C)C(O)(O2)C(=O)C(=O)N2CCCCC2C(=O)OC(C(C)CC2CCC(O)C(OC)C2)CC(=O)C(C)C=C(C)C(O)C(OC)C(=O)C(C)CC(C)C=CC=CC=C1C (stereo not drawn),NF-kB SEAP reporter activity,RAW-Dual [2]; [7],1.44
same,NF-kB SEAP reporter activity,RAW-Dual [2]; [8],1.5
same,NF-kB SEAP reporter activity,"RAW-Dual [2]; library stock concentration (final ~1000-fold dilution): .1 mM, cytotoxicity flag (confluency mask): not cytotoxic, agonist: Imiquimod (TLR7) […]",1.35
same,NF-kB SEAP reporter activity,"RAW-Dual [2]; library stock concentration (final ~1000-fold dilution): .1 mM, cytotoxicity flag (confluency mask): not cytotoxic, agonist: MPLA (TLR4) […]",1.19
COC1CC2CCC(C)C(O)(O2)C(=O)C(=O)N2CCCCC2C(=O)OC(C(C)CC2CCC(O)C(OC)C2)CC(=O)C(C)C=C(C)C(O)C(OC)C(=O)C(C)CC(C)C=CC=CC=C1C (stereo not drawn) (library stock concentration (final ~1000-fold dilution): 10 mM),NF-kB SEAP reporter activity,RAW-Dual [1]; agonist: LPS (TLR4) 0.1 ug/mL,1.57
same,NF-kB SEAP reporter activity,RAW-Dual [1]; [4],1.11
same,NF-kB SEAP reporter activity,RAW-Dual [1]; [5],0.536
same,NF-kB SEAP reporter activity,RAW-Dual [1]; [6],0.77
COC1CC2CCC(C)C(O)(O2)C(=O)C(=O)N2CCCCC2C(=O)OC(C(C)CC2CCC(OC(=O)C(C)(CO)CO)C(OC)C2)CC(=O)C(C)C=C(C)C(O)C(OC)C(=O)C(C)CC(C)C=CC=CC=C1C (stereo not drawn),NF-kB SEAP reporter activity,RAW-Dual [2]; [7],2.36
same,NF-kB SEAP reporter activity,RAW-Dual [2]; [8],2.41
COC1CC2CCC(C)C(O)(O2)C(=O)C(=O)N2CCCCC2C(=O)OC(C(C)CC2CCC(OCCO)C(OC)C2)CC(=O)C(C)C=C(C)C(O)C(OC)C(=O)C(C)CC(C)C=CC=CC=C1C (stereo not drawn),NF-kB SEAP reporter activity,RAW-Dual [2]; [7],1.77
same,NF-kB SEAP reporter activity,RAW-Dual [2]; [8],1.92
COC1CC2CCC(C)C(O)(O2)C(=O)C(=O)N2CCCCC2C(=O)OC(C(C)CC2CCC(O)C(OC)C2)CC(=O)C(C)C=C(C)C(O)C(OC)C(=O)C(C)CC(C)C=CC=CC=C1C (stereo not drawn) (library stock concentration (final ~1000-fold dilution): .1 mM),NF-kB SEAP reporter activity,RAW-Dual [1]; agonist: LPS (TLR4) 0.1 ug/mL,1.2
same,NF-kB SEAP reporter activity,RAW-Dual [1]; [4],1.31
same,NF-kB SEAP reporter activity,RAW-Dual [1]; [5],1.53
same,NF-kB SEAP reporter activity,RAW-Dual [1]; [6],1.44
COC1CC2CCC(C)C(O)(O2)C(=O)C(=O)N2CCCCC2C(=O)OC(C(C)CC2CCC(OCCO)C(OC)C2)CC(=O)C(C)C=C(C)C(O)C(OC)C(=O)C(C)CC(C)C=CC=CC=C1C (stereo not drawn) (library stock concentration (final ~1000-fold dilution): 10 mM),NF-kB SEAP reporter activity,RAW-Dual [1]; agonist: LPS (TLR4) 0.1 ug/mL,1.83
same,NF-kB SEAP reporter activity,RAW-Dual [1]; [4],1.7
same,NF-kB SEAP reporter activity,RAW-Dual [1]; [5],0.629
same,NF-kB SEAP reporter activity,RAW-Dual [1]; [6],0.915
COC1CC2CCC(C)C(O)(O2)C(=O)C(=O)N2CCCCC2C(=O)OC(C(C)CC2CCC(OC(=O)C(C)(CO)CO)C(OC)C2)CC(=O)C(C)C=C(C)C(O)C(OC)C(=O)C(C)CC(C)C=CC=CC=C1C (stereo not drawn) (library stock concentration (final ~1000-fold dilution): 10 mM),NF-kB SEAP reporter activity,RAW-Dual [1]; agonist: LPS (TLR4) 0.1 ug/mL,3.85
same,NF-kB SEAP reporter activity,RAW-Dual [1]; [4],3.11
same,NF-kB SEAP reporter activity,RAW-Dual [1]; [5],1.33
same,NF-kB SEAP reporter activity,RAW-Dual [1]; [6],2.09
